The values below come from PubChem BioAssay (NCI).

SMILES strings stand for the structures. Values joined by “and” are separate entries in the source; they are usually repeats but may differ in a detail not shown here. Equal entries are not always repeated. About 79,000 compounds went through this panel and 15% of them were active in at least one assay; those are over-represented in the sample as a whole. The source holds several records for some structures; these can differ, active in one and inactive in another. Active and inactive are the calls of the source. No stated cut-off is given here; in the data, active means growth inhibition above about 70%; inactive means the rest.

One test is described as follows: NCI Yeast Anticancer Drug Screen. Data for the cln2 rad14 strain (AID 165).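 Further: 0% = growth equal to vehicle treated cultures.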 The settings on record: S. cerevisiae cln2 rad14 strain, at 50.0 µM (retest, dose inferred, filed as 5.0), stronger effect = higher value. In short, it runs like this:
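Readout is yeast growth inhibition versus vehicle-treated controls, using a strain with cln2 and rad14 alterations exposed to compound.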
With `Oc1c(Cl)cc(Cl)cc1Cc1cc(Cl)cc(Cl)c1O`, the growth inhibition is 99% (active) and 98% (active).

For the molecule `COc1cc(OC)c(OC)cc1/C=C\c1ccnc2ccccc12`, the growth inhibition was 57% (inactive).

Regarding `CC(C)C1=CC23CCC4C(C)(C(=O)O)CCCC4(C)C2CC1C1C(=O)OC(=O)C13` (stereo unspecified), the growth inhibition was 99% (active).

As to `CN(C)c1nc(N)c(C#N)c(C#N)c1C#N`, the growth inhibition was 45% (inactive).

Consider `C/C(=N\NC(=S)N1CCN(c2ccccn2)CC1)c1nccs1`, for which the growth inhibition was 98% (active).

Regarding `CCCCCCCCCCCCCCCCCCOCC(COP(=O)([O-])OCC[N+](C)(C)C)OC` (stereo unspecified), the growth inhibition was -46% (inactive).

Consider `COc1ccc2nc(C)cc(NCCCCCCCCCNc3cc(C)nc4ccc(OC)cc34)c2c1`, for which the growth inhibition is 75% (active).

For the molecule `CC1CC[P+](c2ccccc2)(c2ccccc2)c2c1ccc1ccccc21` (stereo unspecified), the growth inhibition is 97% (active).

As to `CC(C)C1=C(O)C2=C(C(=O)C1=O)C1(C)CCCC(C)(C)C1CC2O` (stereo unspecified), the growth inhibition was 98% (active).

For `CC(=O)[O-].[O-]c1c(Cl)cc(Cl)cc1/C=N/Nc1ccccn1.[Zn+2]`, the growth inhibition was 93% (active).

Consider `O=C(c1ccccc1)C(c1ccccc1)C(O)c1ccc([N+](=O)[O-])cc1` (stereo unspecified), for which the growth inhibition is 96% (active) and 99% (active).

Consider `Clc1nc(Cl)c(Cl)c(Cl)n1`, for which the growth inhibition was 92% (active).

As for `COc1cccc2c1C(=O)c1c(O)c3c(c(O)c1C2=O)C[C@@](O)(C(C)=O)C[C@@H]3OC1CC(N(C)C)C(O)C(C)O1` (stereo partly specified), the growth inhibition is 97% (active).

Regarding `CN1C(c2ccccc2)CC(=NOCc2ccccc2)CC1c1ccccc1` (stereo unspecified), the growth inhibition was 97% (active).

As for `Cc1ccc(NCCN(C)C)c2c(=O)c3cc(O)ccc3sc12`, the growth inhibition was 98% (active).

For `N#CC1(C2SCCS2=O)C2=C(C(=O)c3ccccc3C2=O)N2CCCC21` (stereo unspecified), the growth inhibition was 40% (inactive).

As for `CCN(CC)CCC(=O)/C=C/c1ccccc1`, the growth inhibition is 97% (active).

For `CC1(O)Cc2c(O)c3c(c(O)c2CC1O)C(=O)C=CC3=O` (stereo unspecified), the growth inhibition was 37% (inactive).

For `Cc1ccc2c(c1)C1(C)OC(C=CC1=O)O2` (stereo unspecified), the growth inhibition was 99% (active).

Take `Fc1cccc(CSC(=S)Nc2ccc(F)c(F)c2)c1`: the growth inhibition was 91% (active).

Take `CCN(CCO)CCNc1ccc(C)c2sc3ccccc3c(=O)c12`: the growth inhibition is 94% (active).

`Cc1n(-c2ccccc2)c2c([n+]1Cc1ccc([N+](=O)[O-])cc1)C(=O)c1ccccc1C2=O`: the growth inhibition is 92% (active).

As to `CC(=O)OC1COC(n2c(N)c(C#N)c(-c3ccccc3)c(C#N)c2=S)C(OC(C)=O)C1OC(C)=O` (stereo unspecified), the growth inhibition is -17% (inactive) and 61% (inactive).

With `O=c1[nH]c2cc([N+](=O)[O-])ccc2nc1/C=C(\O)c1ccc([N+](=O)[O-])cc1`, the growth inhibition is 38% (inactive).

For `Cc1n(Cc2ccccc2)c2c([n+]1C)C(=O)c1ccccc1C2=O`, the growth inhibition is 92% (active).

On to `CS(=O)(=O)OCCN(CCOS(C)(=O)=O)c1ccc(C=Nc2ccc(-c3csc(Cc4ccccc4)n3)cc2)c(Cl)c1`, for which the growth inhibition was 85% (active).

On to `CCCCCCCCCCS(=O)CC(CO)NC(=O)/C=C/c1c(C)[nH]c(=O)[nH]c1=O` (stereo unspecified), for which the growth inhibition is 89% (active).

Consider `C/C(=N\O)c1cc(Br)cc([N+](=O)[O-])c1O`, for which the growth inhibition was 11% (inactive).

In the case of `COc1cc2c(c(OC)c1OC)-c1ccc(SC)c(=O)cc1C(NC(=O)c1ccccc1)CC2` (stereo unspecified), the growth inhibition was 48% (inactive).

With `COc1cccc2c1C(=O)c1c(O)c3c(c(O)c1C2=O)C[C@@](O)(C(C)=O)C[C@@H]3OC1CC(O)C(O)C(C)O1` (stereo partly specified), the growth inhibition is 90% (active).

For the molecule `CCCCCCCc1c(Cl)nc(Cl)nc1Cl`, the growth inhibition is 78% (active).

Turning to `O=C1/C(=C/c2ccc(Cl)cc2)CNC/C1=C\c1ccc(Cl)cc1`, the growth inhibition was 85% (active) and 73% (active).

In the case of `O=C1C(Cl)=C(N2CCN(C3=C(Cl)C(=O)c4ccccc4C3=O)CC2)C(=O)c2ccccc21`, the growth inhibition is 98% (active).

Consider `O=C1c2ccccc2-n2c1nc1ccccc1c2=O`, for which the growth inhibition was 43% (inactive).

As for `Nc1ccc(Cn2ccc3c4c(N)nc(N)nc4ccc32)cc1`, the growth inhibition is 60% (inactive).

With `Nc1nc(N)c2c(Cl)c(CNc3ccc(Cl)c(Cl)c3)ccc2n1`, the growth inhibition was 98% (active).

As to `Cc1cc(NCCCCCCCNc2cc(C)nc3cc([N+](=O)[O-])ccc23)c2ccc([N+](=O)[O-])cc2n1`, the growth inhibition is 70% (active).

For `CCCCCCCCCCCCCCCCCC(=O)NCCO`, the growth inhibition was -8% (inactive).

The same test, now with this note: S. cerevisiae cln2 rad14 strain, at 50.0 µM, stronger effect = higher value.
As for `Oc1c(Cl)cc(Cl)cc1Cc1cc(Cl)cc(Cl)c1O`, the growth inhibition is 99% (active).

On to `COc1cc(OC)c(OC)cc1/C=C\c1ccnc2ccccc12`, for which the growth inhibition is 41.5% (inactive).

For the molecule `CC(C)C1=CC23CCC4C(C)(C(=O)O)CCCC4(C)C2CC1C1C(=O)OC(=O)C13` (stereo unspecified), the growth inhibition is 99% (active) and 98.5% (active).

Turning to `CN(C)c1nc(N)c(C#N)c(C#N)c1C#N`, the growth inhibition is 53.9% (inactive).

For `C/C(=N\NC(=S)N1CCN(c2ccccn2)CC1)c1nccs1`, the growth inhibition is 89.5% (active).

With `CCCCCCCCCCCCCCCCCCOCC(COP(=O)([O-])OCC[N+](C)(C)C)OC` (stereo unspecified), the growth inhibition was 88.2% (active) and 9.5% (inactive).

As to `COc1ccc2nc(C)cc(NCCCCCCCCCNc3cc(C)nc4ccc(OC)cc34)c2c1`, the growth inhibition is 71% (active).

In the case of `CC1CC[P+](c2ccccc2)(c2ccccc2)c2c1ccc1ccccc21` (stereo unspecified), the growth inhibition was 88.8% (active).

Take `CC(C)C1=C(O)C2=C(C(=O)C1=O)C1(C)CCCC(C)(C)C1CC2O` (stereo unspecified): the growth inhibition was 32.4% (inactive) and 6.45% (inactive).

`CC(=O)[O-].[O-]c1c(Cl)cc(Cl)cc1/C=N/Nc1ccccn1.[Zn+2]`: the growth inhibition is 95.5% (active).

Regarding `O=C(c1ccccc1)C(c1ccccc1)C(O)c1ccc([N+](=O)[O-])cc1` (stereo unspecified), the growth inhibition is 94.8% (active) and 99.2% (active).

On to `Clc1nc(Cl)c(Cl)c(Cl)n1`, for which the growth inhibition is 13.1% (inactive).

In the case of `COc1cccc2c1C(=O)c1c(O)c3c(c(O)c1C2=O)C[C@@](O)(C(C)=O)C[C@@H]3OC1CC(N(C)C)C(O)C(C)O1` (stereo partly specified), the growth inhibition is 90.2% (active).

Turning to `CN1C(c2ccccc2)CC(=NOCc2ccccc2)CC1c1ccccc1` (stereo unspecified), the growth inhibition was 86.6% (active).

As for `Cc1ccc(NCCN(C)C)c2c(=O)c3cc(O)ccc3sc12`, the growth inhibition is 90% (active).

Regarding `N#CC1(C2SCCS2=O)C2=C(C(=O)c3ccccc3C2=O)N2CCCC21` (stereo unspecified), the growth inhibition is 43.2% (inactive).

As for `CCN(CC)CCC(=O)/C=C/c1ccccc1`, the growth inhibition is 99.3% (active) and 6.75% (inactive).

With `CC1(O)Cc2c(O)c3c(c(O)c2CC1O)C(=O)C=CC3=O` (stereo unspecified), the growth inhibition was 14.9% (inactive).

As for `Cc1ccc2c(c1)C1(C)OC(C=CC1=O)O2` (stereo unspecified), the growth inhibition is 90.5% (active).

Take `Fc1cccc(CSC(=S)Nc2ccc(F)c(F)c2)c1`: the growth inhibition was 99.5% (active).

Regarding `CCN(CCO)CCNc1ccc(C)c2sc3ccccc3c(=O)c12`, the growth inhibition is 90.8% (active).

Take `Cc1n(-c2ccccc2)c2c([n+]1Cc1ccc([N+](=O)[O-])cc1)C(=O)c1ccccc1C2=O`: the growth inhibition was 85.2% (active).

As for `CC(=O)OC1COC(n2c(N)c(C#N)c(-c3ccccc3)c(C#N)c2=S)C(OC(C)=O)C1OC(C)=O` (stereo unspecified), the growth inhibition is -6.15% (inactive) and 14.3% (inactive).

On to `O=c1[nH]c2cc([N+](=O)[O-])ccc2nc1/C=C(\O)c1ccc([N+](=O)[O-])cc1`, for which the growth inhibition was 34% (inactive) and -15.9% (inactive).

As to `Cc1n(Cc2ccccc2)c2c([n+]1C)C(=O)c1ccccc1C2=O`, the growth inhibition is 89.2% (active).

Regarding `CS(=O)(=O)OCCN(CCOS(C)(=O)=O)c1ccc(C=Nc2ccc(-c3csc(Cc4ccccc4)n3)cc2)c(Cl)c1`, the growth inhibition was 77% (active).

For `CCCCCCCCCCS(=O)CC(CO)NC(=O)/C=C/c1c(C)[nH]c(=O)[nH]c1=O` (stereo unspecified), the growth inhibition is 84.2% (active).

For `C/C(=N\O)c1cc(Br)cc([N+](=O)[O-])c1O`, the growth inhibition was 39% (inactive).

In the case of `COc1cc2c(c(OC)c1OC)-c1ccc(SC)c(=O)cc1C(NC(=O)c1ccccc1)CC2` (stereo unspecified), the growth inhibition was 52.9% (inactive).

Turning to `COc1cccc2c1C(=O)c1c(O)c3c(c(O)c1C2=O)C[C@@](O)(C(C)=O)C[C@@H]3OC1CC(O)C(O)C(C)O1` (stereo partly specified), the growth inhibition was 83.3% (active).

`CCCCCCCc1c(Cl)nc(Cl)nc1Cl`: the growth inhibition was 46% (inactive).

Turning to `O=C1/C(=C/c2ccc(Cl)cc2)CNC/C1=C\c1ccc(Cl)cc1`, the growth inhibition was 83.8% (active) and 83.5% (active).

Regarding `O=C1C(Cl)=C(N2CCN(C3=C(Cl)C(=O)c4ccccc4C3=O)CC2)C(=O)c2ccccc21`, the growth inhibition is 87.8% (active).

Regarding `O=C1c2ccccc2-n2c1nc1ccccc1c2=O`, the growth inhibition was 17.9% (inactive).

With `Nc1ccc(Cn2ccc3c4c(N)nc(N)nc4ccc32)cc1`, the growth inhibition was 63.2% (inactive).

`Nc1nc(N)c2c(Cl)c(CNc3ccc(Cl)c(Cl)c3)ccc2n1`: the growth inhibition is 89.9% (active).

On to `Cc1cc(NCCCCCCCNc2cc(C)nc3cc([N+](=O)[O-])ccc23)c2ccc([N+](=O)[O-])cc2n1`, for which the growth inhibition is 57.8% (inactive).

For `CCCCCCCCCCCCCCCCCC(=O)NCCO`, the growth inhibition was -23.9% (inactive) and 37.4% (inactive).
